Assay outcomes: PubChem, several laboratories
Only some compounds are listed: those with a hit (about 4.6% of all), similar ones and a draw of the others.
AHR activator – human AHR activation; P35869; AHR-responsive luciferase reporter cells, luminescence; activation, % at 5 µM; 320,000 tested, 2.5% active; AID 2796; in the data active means activation above about 47%;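 further: 0% = vehicle wells and 100% = reference agonist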
GAA850 FXN act – activators of GAA850 frataxin (FXN) promoter. HEK293 lucGAA850 FXN promoter luciferase reporter, 24 h; percent of 10 µM SAHA response. activation, % at 6 µM. 360,000 tested, 0.56% active;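 active means activation above the average of all compounds screened plus 3 SD, cutoff fixed separately per campaign, cut at about 7.5% in these data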;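 further: 0% = DMSO wells and 100% = 10 µM SAHA wells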
HSF1 inh – HSF1 inhibition | NIH3T3-HGL HSE-luciferase, MG132-induced, luminescence 8 h; active compounds read low | activity change, negative = inhibition, % at 7.5 µM (by protocol) | 300,000 tested, 0.77% active;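 active means more than half of replicate wells show activity change below -50%, luminescence cut by over half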;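 further: luciferase reports HSF-1 transcriptional activity via heat shock element; 0% = median of DMSO wells and -100% = zero luminescence signal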
HSF-1 act – increases HSF-1 driven luciferase reporter signal; 300,000 tested, 1.7% active; activation, % at 9 µM; NIH3T3-HGL HSF-1 luciferase reporter, MG132, 8 h; 100% = twice DMSO control signal;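 active means mean replicate activation of at least 50% with a set share of replicates each reaching 50%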;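 further: 0% = median of the neutral control wells and 100% = twice that signal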
Active calls of the source: *; · = not tested or not shown.

SMILES	AHR activator	GAA850 FXN act	HSF1 inh	HSF-1 act
Cc1nc2cc(C(=O)N3CCC4(CC3)OCCO4)ccc2n1-c1ccc(Br)cc1	55.7*	0.7	-6.6	2.9
O=C(O)C(Cl)Cl	-1.5	·	-1.1	4.9
CN1C(=O)C(=Cc2sc(=O)n(-c3ccccc3)c2N2CCCCC2)C(=O)N(C)C1=O	·	1.1	26.6	66.7*
CC1CN=C(Nc2ccccc2)S1 (stereo not given)	0.2	0.4	7.5	52.4*
CC1=CC(O)C(O)C2(C)C1CC1OC(=O)C(O)C3C(C)C(O)C4(O)OCC13C42 (stereo not given)	·	-1.0	·	·
O=C(c1ccc2c(c1)OCO2)N1CCC2(CC1)OCCO2	2.0	1.8	-68.1*	-76.4
CCOc1cccc(C2NCc3ccccc3-n3cccc32)c1O (stereo not given)	16.8	0.8	79.8	92.6*
CCCCn1c(=O)c(C(=O)Nc2ccccc2N)c(O)c2ccccc21	48.1*	0.7	9.8	34.5
CN1C(=O)C(=Cc2cc([N+](=O)[O-])ccc2N2CCCCC2)C(=O)N(C)C1=O	-0.6	1.0	-1.2	4.6
CCCCn1c(O)c(C=Nc2c(C)n(C)n(-c3ccccc3)c2=O)c(=O)[nH]c1=O	2.0	0.5	8.6	1.6
CCOC(=O)c1c(C)n(COCCO)c2ccc(O)cc12	16.6	1.7	-11.3	-22.0
CCOC(=O)c1c(C)n(Cc2ccc3c(c2)OCO3)c2ccc(O)cc12	6.6	0.8	40.2	62.0*
C=C1C(=O)O[C@@H]2C[C@@H](C)[C@H]3C=CC(=O)[C@]3(O)C[C@@H]12	-0.7	13.9*	-7.2	2.0
C#CC1(OC(=O)c2ccccc2)CC(C)N(C)CC1C (stereo not given)	·	1.0	-2.4	-4.2
CNC(=O)c1cccn(Cc2cc(C(F)(F)F)cc(C(F)(F)F)c2)c1=O	1.4	-1.0	16.0	27.5
CNC(=O)c1cccn(Cc2ccc(C(F)(F)F)cc2)c1=O	1.1	-0.3	15.5	24.9
CC(=O)c1c(C)n(CCCOC(C)C)c2ccc(O)cc12	10.8	-1.9	-55.9*	-67.0
COc1ccc(CCNCc2ccc(Br)cc2)cc1OC	0.3	-1.0	22.4	51.2*
COC(=O)N(C)c1ccc(C(O)(C(=O)OC)C(F)(F)F)cc1 (stereo not given)	1.4	1.7	0.1	12.9
O=P1(NCc2ccco2)COc2ccccc2OC1	1.1	0.1	0.5	3.5
CN(C)C(=O)Oc1ccc2c(c1)O/C(=C\c1ccc(Cl)cc1)C2=O	5.5	5.5	44.3	56.5*
CCOc1ccc(Br)c(C2(O)CC(C)N(C)CC2C)c1 (stereo not given)	-1.1	-0.8	-5.4	-8.0
COP(=O)(OC)C1(O)C(=O)Nc2ccc(Br)cc21 (stereo not given)	30.7	-1.4	-15.5	-20.1
COc1cccc(N2C(=O)CC(=O)NC2=O)c1	10.4	-1.4	·	·
O=C1NC(c2cccnc2)Nc2sc3c(c21)CCCC3 (stereo not given)	56.1*	3.6	20.9	28.2
SMILES	AHR activator	GAA850 FXN act	HSF1 inh	HSF-1 act
CCOc1cc(C2NCc3ccccc3-n3cccc32)ccc1O (stereo not given)	2.3	-0.3	3.8	9.4
NN=C(N)N	53.3*	0.5	·	·
CCNC(=S)N(C)CCc1cc2c(c(OC)c1C=C1C(=O)N(C)C(=O)N(C)C1=O)OCO2	7.4	0.0	-84.5*	-88.2
COc1cccc(OCc2cc(C(=O)N3C[C@H]4C[C@@H](C3)c3cccc(=O)n3C4)no2)c1	·	5.6	42.5	73.0*
Fc1cccc(F)c1CN1CCN(c2ccc(Cl)cc2)CC1	-0.8	-0.3	15.4	59.9*
CC1(C)Cc2c(sc3c2C(=O)NC(c2cccnc2)N3)CO1 (stereo not given)	23.5	-1.4	3.6	7.2
CC(=O)c1ccccc1NC(=O)C1C2CCC(O2)C1C(=O)O (stereo not given)	1.9	·	38.1	67.9*
Cc1cc(C(=O)N=Nc2c(O)n(C)c3ccccc23)c(C)o1	23.5	4.2	30.5	80.5*
CCOC(=O)c1[nH]c(C)c(C(=O)N2CCC3(CC2)OCCO3)c1C	-1.1	-0.5	-1.7	14.9
O=c1[nH]c(=S)n(C2CC2)c(O)c1/C=N/Nc1cccc2ccccc12	75.7*	0.1	1.8	13.7
Cc1ccc(-c2nn(Cc3ccccc3)cc2C=O)cc1C	6.7	2.6	44.6	69.7*
Cc1oc(-c2ccccc2Cl)nc1CN1C(=O)CN=C(c2ccccc2)c2ccccc21	-5.4	-3.3	59.5	94.6*
O=C(c1ccco1)c1cn(Cc2ccccc2Cl)c2ccccc12	2.2	5.8	6.0	19.7
CCOC(=O)c1c(C)n(Cc2ccco2)c2ccc(O)cc12	47.2*	2.0	19.1	37.1
CN1CCc2nc(SCC(=O)OC(C)(C)C)c(C#N)cc2C1	5.5	4.1	20.3	22.4
Cc1ccc(-c2nn(Cc3ccccc3)cc2C=O)cc1	34.8	5.6	44.4	53.3*
CCCCCn1c(=O)c(C(=O)Nc2ccccc2N)c(O)c2ccccc21	16.5	2.0	3.3	6.9
C=CCn1c(O)c(C(CC)=Nc2ccc3c(c2)CCC3)c(=O)[nH]c1=O	7.7	2.4	30.2	74.0*
Cc1c(C=O)c2ccccc2n1Cc1ccc(F)cc1	-1.3	1.5	4.2	22.2
O=C(O)C1C2CCC(O2)C1C(=O)Nc1ccc(F)c(F)c1 (stereo not given)	0.9	4.0	-8.6	-1.5
COC(=O)C1=C(c2cccc(OCc3ccccc3)c2)C[C@@H]2CC[C@H]1N2C(=O)NCc1ccc(C(F)(F)F)cc1	-0.2	-3.7	·	·
Cc1ccc(-c2nn(Cc3ccccc3)cc2C(=O)O)cc1	9.1	2.0	-6.0	4.9
CC1CN=C(Nc2ccc(N(C)C)cc2)S1 (stereo not given)	15.3	3.2	-2.4	33.1
C=COCCn1c(C)c(C(C)=O)c2cc(O)ccc21	16.1	-0.4	7.5	41.9
Cc1ccc(Cn2cc(C=O)c(-c3ccc(F)cc3)n2)cc1	7.7	2.6	21.3	57.5*
SMILES	AHR activator	GAA850 FXN act	HSF1 inh	HSF-1 act
COc1ccc2c(CN3CC=C(c4ccccc4)CC3)cc(=O)oc2c1	1.3	-1.3	-3.6	4.4
COc1cc(OC)c2c(c1)OCC1CON(C)C21 (stereo not given)	-1.5	0.7	-78.0*	-80.8
CN1CCc2nc3sc(C(=O)NC4CC4)c(N)c3cc2C1	55.4*	2.0	6.4	0.0
C=CCn1c(O)c(C(C)=Nc2ccc3c(c2)CCC3)c(=O)[nH]c1=O	6.2	0.8	-3.1	21.0
COc1ccc2ccc(O)c(CN3CC=C(c4ccccc4)CC3)c2c1	12.8	-1.2	163.8	200.7*
Fc1ccc(CN2CCN(c3ccc(Cl)cc3)CC2)cc1	1.3	1.1	0.6	-19.4
COc1ccc(NC2(C#N)CCCCC2)cc1	0.0	0.5	4.0	38.3
CC(C)(C)n1cc(C(=O)c2ccc3ccccc3c2O)cn1	-4.1	-1.8	-71.8*	-74.0
COC(=O)[C@]12OC[C@]34C([C@@H](O)[C@@H]1O)[C@]1(C)CC(=O)C(O)=C(C)[C@@H]1C[C@H]3OC(=O)[C@H](O)[C@@H]24 (stereo not given in full)	-5.9	-6.2	-68.9*	-73.8
C=C1C(=O)OC2CC3(C)OC3CCC(C)=CC(OC(C)=O)C12 (stereo not given)	·	-4.0	·	·
